# This is one part of a sample in which the strongest signals are shown more often than they occur.
# B1: GSL-I (Griffonia simplicifolia) (protein)
# chain: FNLPNFWSDVKDNIIFQGDANTTAGTLQLCKTNQYGNPLQYRAGRALYSDPVQLWDNKTGSVASFYTEFTFFLKITGDGPADGLAFFLAPPDSDVKDAGAYLGLFNKSTATQPSKNQVVAVEFDTWKNTDFPEPSYRHIGINVNSIVSVATKRWEDSDIFSGKIATARISYDGSAKILTVVLSYPDGADYILSHSVDLSKNLPNPIRVGISASTGANQFLTVYVLSWRFSSALQSTSVNAAMGPEIIRTVV
# Experiments:
# Experiment in all cases: glycan array binding signal (z-score within array); higher = stronger binding
# Conditions in all cases: glycan notation: IUPAC condensed, linker removed
# [1] = target: Fuc(a1-2)Gal(b1-3)GalNAc(a1-3)[Fuc(a1-2)]Gal(b1-4)GlcNAc
# How it was run: (§1)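 The Consortium for Functional Glycomics database supplied 3228 glycan arrays, of which those lacking an available protein sequence were dropped. The binding signal, a within-array Z-score, was averaged across arrays of the same protein sequence and across linkers. Negative scores can be read as non-binding.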
# [2] = target: Fuc(a1-2)Gal(b1-4)Fuc(a1-3)]GlcNAc(b1-2)Man(a1-3)[Fuc(a1-2)Gal(b1-4)[Fuc(a1-3)]GlcNAc(b1-2)Man(a1-6)]Man(b1-4)GlcNAc(b1-4)GlcNAc
# How it was run: as §1
# [3] = target: Fuc(a1-2)Gal6S(b1-4)Glc6S
# How it was run: as §1
# [4] = target: Fuc(a1-2)[GalNAc(a1-4)]Gal(b1-4)GlcNAc
# How it was run: as §1
# [5] = target: Fuc(a1-3)[Gal(b1-4)]Glc6S
# How it was run: as §1
# [6] = target: Fuc(a1-3)[Gal(b1-4)]GlcNAc(b1-2)Man(a1-3)[Fuc(a1-3)[Gal(b1-4)]GlcNAc(b1-2)Man(a1-6)]Man(b1-4)GlcNAc(b1-4)GlcNAc
# How it was run: as §1
# [7] = target: Fuc(a1-3)[Gal(b1-4)]GlcNAc(b1-3)Gal(b1-4)[Fuc(a1-3)]GlcNAc(b1-3)Gal(b1-4)[Fuc(a1-3)]GlcNAc
# How it was run: as §1
# [8] = target: Fuc(a1-3)[Gal(b1-4)]GlcNAc(b1-4)Gal(b1-4)[Fuc(a1-3)]GlcNAc
# How it was run: as §1
# [9] = target: Fuc(a1-4)GlcNAc
# How it was run: as §1
# [10] = target: Fuc(b1-3)GlcNAc
# How it was run: as §1
# [11] = target: Gal(a1-3)Gal
# How it was run: as §1
# [12] = target: Gal(a1-3)Gal(b1-4)GlcNAc(b1-2)Man(a1-3)[Gal(a1-3)Gal(b1-4)GlcNAc(b1-2)Man(a1-6)]Man(b1-4)GlcNAc(b1-4)GlcNAc
# How it was run: as §1
# [13] = target: Gal(a1-3)Gal(b1-4)[Fuc(a1-3)]GlcNAc
# How it was run: as §1
# [14] = target: Gal(a1-3)Gal(b1-4)[Fuc(a1-3)]GlcNAc(b1-2)Man(a1-3)[Gal(a1-3)Gal(b1-4)[Fuc(a1-3)]GlcNAc(b1-2)Man(a1-6)]Man(b1-4)GlcNAc(b1-4)GlcNAc
# How it was run: as §1
# [15] = target: Gal(a1-4)Gal(b1-3)GlcNAc(b1-2)Man(a1-3)[Gal(a1-4)Gal(b1-3)GlcNAc(b1-2)Man(a1-6)]Man(b1-4)GlcNAc(b1-4)GlcNAc
# How it was run: as §1
# [16] = target: Gal(a1-4)Gal(b1-4)GlcNAc
# How it was run: as §1
# [17] = target: Gal(a1-4)Gal(b1-4)GlcNAc(b1-2)Man(a1-3)[Gal(a1-4)Gal(b1-4)GlcNAc(b1-2)Man(a1-6)]Man(b1-4)GlcNAc(b1-4)GlcNAc
# How it was run: as §1
# [18] = target: Gal(a1-4)GlcNAc
# How it was run: as §1
# [19] = target: Gal(b1-3)GlcNAc(b1-2)Man
# How it was run: as §1
# [20] = target: Gal(b1-3)GlcNAc(b1-3)Gal(b1-4)Glc
# How it was run: as §1
# [21] = target: Gal(b1-3)GlcNAc(b1-3)Gal(b1-4)GlcNAc
# How it was run: as §1
# [22] = target: Gal(b1-3)GlcNAc(b1-3)GalNAc
# How it was run: as §1
# [23] = target: Gal(b1-3)[GlcNAc(b1-6)]GalNAc
# How it was run: as §1
# [24] = target: Gal(b1-4)GlcNAc(b1-3)[Gal(b1-4)GlcNAc(b1-6)]GalNAc
# How it was run: as §1
# [25] = target: Gal(b1-4)GlcNAc6P
# How it was run: as §1
# [26] = target: GalNAc(a1-3)Gal
# How it was run: as §1
# [27] = target: GalNAc(a1-3)GalNAc
# How it was run: as §1
# [28] = target: GalNAc(a1-3)GalNAc(a1-3)Gal(a1-4)Gal(b1-4)GlcNAc
# How it was run: as §1
# [29] = target: GalNAc(b1-3)Gal(a1-6)Gal(b1-4)Glc
# How it was run: as §1
# [30] = target: GalNAc(b1-3)GalNAc
# How it was run: as §1
# [31] = target: GalNAc(b1-4)GlcNAc(b1-2)Man
# How it was run: as §1
# [32] = target: GlcNAc(a1-3)Gal(b1-4)GlcNAc
# How it was run: as §1
# [33] = target: GlcNAc(b1-2)[GlcNAc(b1-6)]Man(a1-6)[GlcNAc(b1-2)Man(a1-3)]Man(b1-4)GlcNAc(b1-4)GlcNAc
# How it was run: as §1
# [34] = target: GlcNAc(b1-3)Gal(b1-4)GlcNAc(b1-3)Gal(b1-4)GlcNAc(b1-2)[GlcNAc(b1-3)Gal(b1-4)GlcNAc(b1-3)Gal(b1-4)GlcNAc(b1-6)]Man(a1-6)[GlcNAc(b1-3)Gal(b1-4)GlcNAc(b1-3)Gal(b1-4)GlcNAc(b1-2)Man(a1-3)]Man(b1-4)GlcNAc(b1-4)[Fuc(a1-6)]GlcNAc
# How it was run: as §1
# [35] = target: GlcNAc(b1-3)Gal(b1-4)GlcNAc(b1-6)[GlcNAc(b1-3)]Gal(b1-4)GlcNAc
# How it was run: as §1
# [36] = target: GlcNAc(b1-3)Man
# How it was run: as §1
# [37] = target: Kdn(a2-3)Gal(b1-3)GalNAc
# How it was run: as §1
# [38] = target: Man(a1-2)Man(a1-3)[Man(a1-2)Man(a1-6)]Man(a1-6)[Man(a1-2)Man(a1-2)Man(a1-3)]Man(b1-4)GlcNAc(b1-4)GlcNAc
# How it was run: as §1
# [39] = target: Man(a1-2)Man(a1-6)[Man(a1-3)]Man(a1-6)[Man(a1-2)Man(a1-2)Man(a1-3)]Man(b1-4)GlcNAc(b1-4)GlcNAc
# How it was run: as §1
# [40] = target: Man(a1-3)[Man(a1-6)]Man(b1-4)GlcNAc(b1-4)[Fuc(a1-6)]GlcNAc
# How it was run: as §1
# [41] = target: Neu5Ac(a2-3)Gal(b1-3)GlcNAc(b1-3)Gal(b1-3)GlcNAc
# How it was run: as §1
# [42] = target: Neu5Ac(a2-3)Gal(b1-4)GlcNAc(b1-2)Man(a1-3)[Neu5Ac(a2-3)Gal(b1-4)GlcNAc(b1-2)Man(a1-6)]Man(b1-4)GlcNAc(b1-4)[Fuc(a1-6)]GlcNAc
# How it was run: as §1
# [43] = target: Neu5Ac(a2-3)Gal(b1-4)GlcNAc(b1-2)Man(a1-3)[Neu5Ac(a2-6)Gal(b1-4)GlcNAc(b1-2)Man(a1-6)]Man(b1-4)GlcNAc(b1-4)GlcNAc
# How it was run: as §1
# [44] = target: Neu5Ac(a2-3)Gal(b1-4)GlcNAc(b1-3)Gal(b1-4)GlcNAc(b1-3)Gal(b1-4)GlcNAc
# How it was run: as §1
# [45] = target: Neu5Ac(a2-3)Gal(b1-4)GlcNAc(b1-3)Gal(b1-4)GlcNAc(b1-3)Gal(b1-4)GlcNAc(b1-2)Man(a1-3)[Neu5Ac(a2-3)Gal(b1-4)GlcNAc(b1-3)Gal(b1-4)GlcNAc(b1-3)Gal(b1-4)GlcNAc(b1-2)Man(a1-6)]GalNAc
# How it was run: as §1
# [46] = target: Neu5Ac(a2-3)Gal(b1-4)[Fuc(a1-3)]GlcNAc(b1-2)Man
# How it was run: as §1
# [47] = target: Neu5Ac(a2-6)Gal(b1-4)GlcNAc(b1-2)Man(a1-6)[Gal(b1-4)GlcNAc(b1-2)Man(a1-3)]Man(b1-4)GlcNAc(b1-4)GlcNAc
# How it was run: as §1
# [48] = target: Neu5Ac(a2-6)Gal(b1-4)GlcNAc(b1-3)Gal(b1-4)GlcNAc(b1-6)[Gal(b1-3)]GalNAc
# How it was run: as §1
# [49] = target: Neu5Ac(a2-6)Gal(b1-4)GlcNAc(b1-3)GalNAc
# How it was run: as §1
# [50] = target: Neu5Ac(a2-6)GalNAc(b1-4)GlcNAc6S
# How it was run: as §1
# [51] = target: Neu5Gc(a2-3)Gal(b1-3)GlcNAc
# How it was run: as §1
# [52] = target: Neu5Gc(a2-3)Gal(b1-4)[Fuc(a1-3)]GlcNAc
# How it was run: as §1
# [53] = target: Neu5Gc(b2-6)Gal(b1-4)GlcNAc
# How it was run: as §1
binder,measurement,setting,value
B1,glycan array binding signal (z-score),[1],-0.242
same,glycan array binding signal (z-score),[2],0.367
same,glycan array binding signal (z-score),[3],-0.216
same,glycan array binding signal (z-score),[4],7.04
same,glycan array binding signal (z-score),[5],-0.16
same,glycan array binding signal (z-score),[6],-0.232
same,glycan array binding signal (z-score),[7],-0.188
same,glycan array binding signal (z-score),[8],-0.311
same,glycan array binding signal (z-score),[9],-0.215
same,glycan array binding signal (z-score),[10],-0.236
same,glycan array binding signal (z-score),[11],0.597
same,glycan array binding signal (z-score),[12],5.7
same,glycan array binding signal (z-score),[13],3.4
same,glycan array binding signal (z-score),[14],0.283
same,glycan array binding signal (z-score),[15],9.69
same,glycan array binding signal (z-score),[16],1.82
same,glycan array binding signal (z-score),[17],3.15
same,glycan array binding signal (z-score),[18],4.53
same,glycan array binding signal (z-score),[19],-0.124
same,glycan array binding signal (z-score),[20],-0.194
same,glycan array binding signal (z-score),[21],-0.226
same,glycan array binding signal (z-score),[22],-0.203
same,glycan array binding signal (z-score),[23],-0.102
same,glycan array binding signal (z-score),[24],-0.312
same,glycan array binding signal (z-score),[25],-0.178
same,glycan array binding signal (z-score),[26],6.1
same,glycan array binding signal (z-score),[27],2.08
same,glycan array binding signal (z-score),[28],1.85
same,glycan array binding signal (z-score),[29],-0.191
same,glycan array binding signal (z-score),[30],-0.272
same,glycan array binding signal (z-score),[31],-0.143
same,glycan array binding signal (z-score),[32],-0.199
same,glycan array binding signal (z-score),[33],-0.121
same,glycan array binding signal (z-score),[34],0.036
same,glycan array binding signal (z-score),[35],-0.255
same,glycan array binding signal (z-score),[36],-0.193
same,glycan array binding signal (z-score),[37],-0.069
same,glycan array binding signal (z-score),[38],-0.033
same,glycan array binding signal (z-score),[39],-0.302
same,glycan array binding signal (z-score),[40],-0.305
same,glycan array binding signal (z-score),[41],-0.152
same,glycan array binding signal (z-score),[42],-0.283
same,glycan array binding signal (z-score),[43],-0.197
same,glycan array binding signal (z-score),[44],-0.261
same,glycan array binding signal (z-score),[45],2.34
same,glycan array binding signal (z-score),[46],-0.227
same,glycan array binding signal (z-score),[47],0.106
same,glycan array binding signal (z-score),[48],-0.048
same,glycan array binding signal (z-score),[49],-0.128
same,glycan array binding signal (z-score),[50],-0.271
same,glycan array binding signal (z-score),[51],-0.164
same,glycan array binding signal (z-score),[52],-0.153
same,glycan array binding signal (z-score),[53],-0.099
